Assay outcomes deposited in PubChem by National Center for Advancing Translational Sciences (NCATS).
Hits are enriched below; roughly 11% of the tested compounds scored in any of these assays.
Pf growth 48h: Primary qHTS for delayed death inhibitors of the malarial parasite plastid, 48 hour incubation. P. falciparum luciferase growth in erythrocytes, 48 h. Potency, µM (top dose mostly 28.7 µM), for inactives: at the top dose activity change, negative = inhibition, usual class: inhibitors. 310,000 compounds, 5.9% hits
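Erythrocytes infected with P. falciparum carrying an integrated firefly luciferase reporter (2% hematocrit, 0.1% parasitemia final) were exposed to compounds in RPMI 1640 with 0.5% Albumax at 37 C, 5% CO2. Growth inhibition was scored as reduced luminescence.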
AMA1 RON2 block: qHTS for Inhibitors of AMA1-RON; Towards Development of Antimalarial Drug Lead: Primary Screen; AlphaScreen AMA1-biotinylated RON2 peptide binding; Potency, µM (series often up to 58.2 µM), without a hit: at the highest dose activity change, negative = inhibition, actives largely listed as inhibitors; 360,000 compounds, 0.2% hits; AID 720542, 2013;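 note: 0% = vehicle wells and -100% = peptide control; nearly all actives have a fitted effect of over 45% in size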
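AMA1 (3D7) with his tag at 25 nM final met compounds first, then biotinylated RON2 peptide at 25 nM; detection used donor plus acceptor beads, 10 µg/mL apiece, read by AlphaScreen after 30 min at room temperature.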
HCV inh: qHTS Assay for Inhibitors of Hepatitis C Virus (HCV); 340,000 compounds, 3.4% hits; AID 651820, 2012; Potency, µM (series often up to 41.8 µM), for inactives: at the top dose activity change, negative = inhibition, actives largely listed as inhibitors; Huh7.5.1 HCVcc-Cre infection, luciferase reporter, 44 h
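After 44 h co-culture of compound, cells and HCVcc-Cre (~0.5 moi), substrate is added for 15 min at room temperature and luciferase measured over 15 sec. Cells were seeded at 1,000/well and pre-cultured 4 h.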
Pf growth 96h: Primary qHTS for delayed death inhibitors of the malarial parasite plastid, 96 hour incubation; 320,000 compounds, 6.9% hits; Potency, µM (doses to about 28.7 µM), for inactives: top-dose activity change, negative = inhibition, actives largely listed as inhibitors; P. falciparum luciferase reporter growth, 96 h; AID 504834, 2011
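Delayed-death screen, second-generation endpoint: infected erythrocytes, 2% hematocrit, 0.05% parasitemia final; 96 hours at 37 C, 5% CO2; luciferase detection reagent; luminescence decrease equals reduced growth.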
Active calls of the source: *; [ ] = another dose, or the depositor's remark. Calls come from the whole dose curve; as a rule, active = well fitted curve in the direction sought with a large enough effect; inconclusive = small, poorly fitted or top-dose-only effect, or another doubt; inactive = no such curve, though single readings can be large; an effect the other way counts as inactive or inconclusive. Unless noted, % is set by controls: 0 for no effect and ±100 for the full control effect; potency is the fitted concentration of half-maximal effect.

Results for CC(Oc1ccc2ccc(=O)oc2c1)C(=O)NC1CC(C)(C)NC(C)(C)C1 (stereo unspecified) ?
Pf growth 48h: 37%; AMA1 RON2 block: 0%; HCV inh: 22%; Pf growth 96h: 31%

Results for O=C(O)C1CCN(c2nc(-c3ccccc3)nc3c2oc2ccccc23)CC1 ?
Pf growth 48h: inconclusive; AMA1 RON2 block: 5%; HCV inh: -7%; Pf growth 96h: 12µM*

Results for O=C(c1ccco1)N1CCCC(c2nc3c(nnn3Cc3c(Cl)cccc3Cl)c(=O)[nH]2)C1 (stereo unspecified) ?
Pf growth 48h: inconclusive; AMA1 RON2 block: -15%; HCV inh: -27%; Pf growth 96h: -10%

Results for Cc1ccc(-c2nc(Nc3cccc(O)c3)c3ccccc3n2)cc1 ?
Pf growth 48h: 8%[0.00184 µM]; AMA1 RON2 block: -12%; HCV inh: 28µM*; Pf growth 96h: inconclusive

Results for COc1ccc(CNC(=O)C2CCCN2C(=O)Nc2cccc(Cl)c2)cc1 (stereo unspecified) ?
AMA1 RON2 block: 5%

How did O=C(Cn1ncc2c1-c1ccccc1OC2)N1CCN(Cc2ccc3c(c2)OCO3)CC1 do in these assays?
AMA1 RON2 block: -5%; HCV inh: -20%; Pf growth 96h: 4.7µM*

How did O=C1/C(=C/c2cccs2)SC(=S)N1CC(=O)N1CCCCC1CCO (stereo unspecified) do in these assays?
Pf growth 48h: -7%; AMA1 RON2 block: -10%; HCV inh: -16%; Pf growth 96h: 16%

What do the screens show for `CCCCCCCCN1[C@@H](CC(=O)O)c2ccc(C(F)(F)F)cc2S1(=O)=O`?
AMA1 RON2 block: -2%; HCV inh: 7%

How did Cc1ccc(C(C)C)c(OCCn2ccnc2C)c1 do in these assays?
Pf growth 48h: inconclusive; AMA1 RON2 block: -26%; HCV inh: -24%; Pf growth 96h: 12µM*

How did O=C(OCC(O)CO)c1ccccc1Nc1ccnc2cc(Cl)ccc12 (stereo unspecified) do in these assays?
Pf growth 48h: 8.3µM*; AMA1 RON2 block: -11%; HCV inh: inconclusive; Pf growth 96h: inconclusive

Results for Cn1c(=O)c2c(nc(NCc3ccc4c(c3)OCO4)n2Cc2ccccc2F)n(C)c1=O ?
Pf growth 48h: inconclusive; AMA1 RON2 block: -4%; HCV inh: inconclusive; Pf growth 96h: 6%

Results for COc1cc(C#Cc2c(-c3cncn3C)n(C)c3ccc(-c4cc(OC)c(OC)c(OC)c4)cc23)cc(OC)c1 ?
AMA1 RON2 block: -2%; HCV inh: 11µM*

How did Cc1ccccc1CN1CCc2c(OCC(=O)N3CCCc4ccccc43)cccc2C1=O do in these assays?
Pf growth 48h: inconclusive; AMA1 RON2 block: -6%; HCV inh: 13µM*; Pf growth 96h: 15µM*

How did COc1ccc(C(=O)Nc2ccc([N+](=O)[O-])cn2)c(OC)c1 do in these assays?
Pf growth 48h: 196%; AMA1 RON2 block: 6%[11.6 µM]; HCV inh: 16%; Pf growth 96h: 47%

Results for CCCCn1nc(C(=O)NCc2ccccc2CN2CCCC2)c2ccccc2c1=O ?
Pf growth 48h: 9.3µM*; AMA1 RON2 block: -3%; HCV inh: inconclusive; Pf growth 96h: 7.4µM*

How did C=CCSc1nc2c(c(C3CC=CCC3)c1C#N)CCC2 (stereo unspecified) do in these assays?
Pf growth 48h: inconclusive; AMA1 RON2 block: inconclusive; HCV inh: -22%; Pf growth 96h: 8.3µM*

Results for O=C1c2ccccc2C2N1CCCN2C(=O)c1sc2ccccc2c1Cl (stereo unspecified) ?
AMA1 RON2 block: -7%

What do the screens show for `Cc1nc2cc(-c3ccc(Br)cc3)[nH]n2c(=O)c1Cl`?
Pf growth 48h: inconclusive; AMA1 RON2 block: 1%; HCV inh: 9%; Pf growth 96h: 9.3µM*

How did CCc1ccccc1NC(=O)c1cc(S(=O)(=O)N2CCc3ccccc32)cn1C do in these assays?
Pf growth 48h: 6%; AMA1 RON2 block: -8%; HCV inh: 5%; Pf growth 96h: 35%

How did CCOc1ccc(CNC(=O)CCc2cn(Cc3ccccc3)c3ccccc23)cc1 do in these assays?
Pf growth 48h: -6%; AMA1 RON2 block: 0%; HCV inh: -11%; Pf growth 96h: inconclusive

What do the screens show for `CC(C)NC(=O)C1(C)CSCC(=O)N1C1CC1` (stereo unspecified)?
AMA1 RON2 block: 4%

How did COc1ccc(NC(=O)CC2C(=O)N(c3cccc(OC)c3)C(=O)N2Cc2ccco2)cc1 (stereo unspecified) do in these assays?
Pf growth 48h: -4%; AMA1 RON2 block: 0%; HCV inh: -15%; Pf growth 96h: 9.3µM*

How did CCc1nnc(SCC(=O)N2CCc3ccccc32)n1CC do in these assays?
Pf growth 48h: 1%; AMA1 RON2 block: -3%; HCV inh: 3%; Pf growth 96h: inconclusive

Results for COc1ccc(N=C2SCC(=O)N2CCc2ccc(OC)c(OC)c2)cc1 ?
Pf growth 48h: inconclusive; AMA1 RON2 block: -7%; HCV inh: inconclusive; Pf growth 96h: inconclusive

Results for CS(=O)(=O)c1cccc(NC(=O)C2CC2)c1 ?
Pf growth 48h: 10%; AMA1 RON2 block: 3%; HCV inh: 10%; Pf growth 96h: inconclusive

Results for c1ccc(-c2ccccc2OCCOCCN2CCCCC2)cc1 ?
Pf growth 48h: inconclusive; AMA1 RON2 block: -2%; HCV inh: inconclusive; Pf growth 96h: 44%

What do the screens show for `O=C(CSc1ccccc1)Nc1nc2ccccc2[nH]1`?
Pf growth 48h: 123%; AMA1 RON2 block: 30%; HCV inh: -23%; Pf growth 96h: 125%

Results for COc1ccccc1CC(=O)N1CCN(S(=O)(=O)c2cccs2)CC1 ?
Pf growth 48h: -16%; AMA1 RON2 block: -12%; HCV inh: -13%; Pf growth 96h: 15µM*

How did CCOC(=O)[C@@H](C)NS(=O)(=O)N(Cc1ccccc1)[C@H](C(=O)OC)C(C)C do in these assays?
Pf growth 48h: -23%; AMA1 RON2 block: -3%; HCV inh: 5%; Pf growth 96h: 18%

What do the screens show for `S=C(Nc1ccc(Cl)cc1)NC1CCN(Cc2ccccc2)CC1`?
Pf growth 48h: inconclusive; AMA1 RON2 block: -3%; HCV inh: 11µM*; Pf growth 96h: 6.6µM*

What do the screens show for `COc1ccc(-c2[nH]ncc2/C=C(/C#N)C(=O)NC2CCCCC2)cc1`?
AMA1 RON2 block: inconclusive; HCV inh: 13µM*; Pf growth 96h: 7.4µM*

Results for COc1cc(NC(=O)c2ccnnc2)cc(C(=O)Nc2cccc(C(F)(F)F)c2)c1 ?
Pf growth 48h: 9.3µM*; AMA1 RON2 block: -8%; HCV inh: inconclusive; Pf growth 96h: 4.1µM*

Results for CCOC1=C2CN(S(=O)(=O)c3ccc(C)cc3)[C@H](c3ccccc3)C[C@H]2[C@H]2C(=O)N(c3ccccc3)C(=O)[C@H]2C1 ?
AMA1 RON2 block: -3%

Results for O=P(O)(COc1ccccc1)COc1ccccc1 ?
Pf growth 48h: 7%; AMA1 RON2 block: -6%; HCV inh: -5%; Pf growth 96h: 13µM*
